Test results published in ChEMBL document CHEMBL1201862, “PubChem BioAssay data set” (2004).
The campaign covered roughly 400,000 compounds. About 2,100 (0.53%) were called active. About 14% were inconclusive and are not listed. How the calls were made is not given here. The full list was thinned out, with actives kept by preference.

Each compound was assayed against Ataxin-2 (Homo sapiens) (UniProt Q99700) (assay: qHTS for Inhibitors of ATXN expression.).
Ataxin-2 (Homo sapiens), sequence (Q99700 whole entry): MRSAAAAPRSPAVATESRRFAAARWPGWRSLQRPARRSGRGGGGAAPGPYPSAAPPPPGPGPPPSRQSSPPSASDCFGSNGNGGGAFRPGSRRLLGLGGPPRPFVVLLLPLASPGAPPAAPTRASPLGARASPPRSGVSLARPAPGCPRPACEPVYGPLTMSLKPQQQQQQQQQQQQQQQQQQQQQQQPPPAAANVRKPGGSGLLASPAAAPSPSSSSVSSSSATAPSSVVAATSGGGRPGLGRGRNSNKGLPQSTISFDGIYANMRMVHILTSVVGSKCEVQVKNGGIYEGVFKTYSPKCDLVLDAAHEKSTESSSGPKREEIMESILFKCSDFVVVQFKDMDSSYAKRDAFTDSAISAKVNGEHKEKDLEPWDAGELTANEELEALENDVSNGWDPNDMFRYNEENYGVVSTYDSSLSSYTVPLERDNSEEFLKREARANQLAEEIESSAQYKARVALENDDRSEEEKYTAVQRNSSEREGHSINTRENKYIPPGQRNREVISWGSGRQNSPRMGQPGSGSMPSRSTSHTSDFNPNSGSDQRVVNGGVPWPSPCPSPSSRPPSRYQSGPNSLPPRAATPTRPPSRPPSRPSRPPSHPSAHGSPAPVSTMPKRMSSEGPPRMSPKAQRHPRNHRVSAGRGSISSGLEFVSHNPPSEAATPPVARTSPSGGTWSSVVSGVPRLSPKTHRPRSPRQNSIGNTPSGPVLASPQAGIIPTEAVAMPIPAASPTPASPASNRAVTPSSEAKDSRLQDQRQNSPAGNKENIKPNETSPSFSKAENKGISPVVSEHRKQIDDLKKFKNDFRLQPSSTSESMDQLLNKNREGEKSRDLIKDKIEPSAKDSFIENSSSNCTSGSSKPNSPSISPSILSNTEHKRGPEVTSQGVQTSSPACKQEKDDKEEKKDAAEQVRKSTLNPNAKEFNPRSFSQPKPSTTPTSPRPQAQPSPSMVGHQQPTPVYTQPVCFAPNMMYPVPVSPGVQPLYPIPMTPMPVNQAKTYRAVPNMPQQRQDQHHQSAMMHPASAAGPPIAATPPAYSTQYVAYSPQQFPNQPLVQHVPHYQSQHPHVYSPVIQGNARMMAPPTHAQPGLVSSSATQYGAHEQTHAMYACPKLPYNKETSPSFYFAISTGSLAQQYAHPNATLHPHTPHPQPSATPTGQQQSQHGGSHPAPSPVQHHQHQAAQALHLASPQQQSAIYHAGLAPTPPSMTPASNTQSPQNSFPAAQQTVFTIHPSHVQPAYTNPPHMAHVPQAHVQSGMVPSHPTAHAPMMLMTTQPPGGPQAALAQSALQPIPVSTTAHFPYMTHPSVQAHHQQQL
Assay type: functional
For `O=C(CCl)N1CCN(S(=O)(=O)c2ccc3ccccc3c2)CC1`, the Potency was 39.8 µM (active). In the case of `COc1cc2c(cc1OC)C(c1ccccc1Cl)N(C)CC2` (stereo unspecified), the Potency is reported as “inactive”. For `O=C(/C=C/c1cn(CC(O)CN2CCCCCC2)c2ccccc12)c1cccs1` (stereo unspecified), the Potency was “inactive”. `CN1CCN(c2ccc(S(=O)(=O)N3CCCCC3)cc2NC(=O)c2cccc([N+](=O)[O-])c2)CC1` was tested, and the Potency was “inactive”. In the case of `COc1c(CC=C(C)C)cc(C2CC(=O)c3c(O)cc(O)cc3O2)cc1CC=C(C)C` (stereo unspecified), the Potency is reported as 39.8 µM (active). `O=C(CSc1ncccn1)N/N=C/c1ccccc1[N+](=O)[O-]` was tested, and the Potency was “inactive”. With `COc1cc(C(CCN2CCCC2)c2c(OC)cc(OC)c3c(-c4ccccc4)cc(=O)oc23)cc(OC)c1OC` (stereo unspecified) the Potency was 22.4 µM (active). For `Cc1cccn2c(=O)c3cc(C(=O)NCC4CCCO4)c(=N)n(Cc4cccnc4)c3nc12` (stereo unspecified), the Potency was “inactive”. With `C=CCOC(=O)C(=O)/C=C/c1coc2ccccc2c1=O` the Potency was “inactive”. For `C/C(=N\Nc1nc2ccccc2[nH]1)c1cc2ccccc2o1`, the Potency was “inactive”. In the case of `O=C(CSc1nc(-c2ccc(F)cc2)[nH]c1-c1ccc(F)cc1)Nc1ccc2c(c1)OCCO2`, the Potency is reported as 39.8 µM (active). With `CCC/C(C#Cc1ccc(N(C)C)cc1)=C1/c2ccccc2C(=O)N1c1ccccc1` the Potency was “inactive”. In the case of `Cc1ccc(CN2CCC(CNC(=O)Nc3ccc(Cl)cc3)C2)cc1` (stereo unspecified), the Potency is reported as 39.8 µM (active). `COc1cccc(/C=C/c2nc(C#N)c(N3CCC(C(N)=O)CC3)o2)c1` was tested, and the Potency was “inactive”. For `N#Cc1c2ccc(O)cc2n2ccccc12`, the Potency was “inactive”. With `CSCCC(NC(=O)/C(=C/c1ccc2c(c1)OCO2)NC(=O)c1cccc([N+](=O)[O-])c1)C(=O)O` (stereo unspecified) the Potency was “inactive”. For `COCCN(Cc1ccccc1)C(=O)c1ccc(C(=O)c2ccccc2)cc1`, the Potency was “inactive”. `CC12CCC(C(=O)N(CC3CO3)C1=O)C2(C)C` (stereo unspecified) was tested, and the Potency was “inactive”. `O=C(Cn1sc2ccccc2c1=O)Nc1ccc(F)cc1` was tested, and the Potency was 31.6 µM (active). For `CNc1ccc(N=Nc2cc[n+]([O-])cc2C)cc1C`, the Potency was 28.2 µM (active). `CC(C)=CCc1cc([C@@H]2COc3c(ccc4c3C=CC(C)(C)O4)C2)c(O)cc1O` was tested, and the Potency was 35.5 µM (active). In the case of `Cc1cc(C)c2nc3nc(C)c(C)cc3c(N)c2c1`, the Potency is reported as “inactive”. In the case of `COc1ccc(C(=O)N2CCNC(=O)C2CC(=O)Nc2ccc(C)cc2)cc1` (stereo unspecified), the Potency is reported as “inactive”. With `CCN(CC)c1ccc2c(Cl)cc(=O)oc2c1` the Potency was “inactive”. For `CCC(C)n1c(=N)c(C(=O)NCc2ccccc2)cc2c(=O)n3cc(C)ccc3nc21` (stereo unspecified), the Potency was “inactive”. With `CC1=CC(=C(C#N)c2nc3ccccc3s2)C=C(C)N1c1ccc(F)cc1F` the Potency was “inactive”. `CCOC(=O)c1cc([N+](=O)[O-])cc([N+](=O)[O-])c1Sc1[nH]cnc2ncnc1-2` was tested, and the Potency was 29.9 µM (active). In the case of `Cc1cc(OCCn2c(C3CC(=O)N(Cc4ccc(F)cc4)C3)nc3ccccc32)ccc1Cl` (stereo unspecified), the Potency is reported as 39.8 µM (active). With `Cc1cc2[nH]c3c(c[n+](C)c4ccccc34)c2cc1C` the Potency was 31.6 µM (active). In the case of `COC(=O)C1=CN(Cc2ccccc2)C=C(C(=O)OC)C1c1cc(F)ccc1F`, the Potency is reported as “inactive”. `CCC1=NN(C(=O)c2ccccc2O)C(O)(c2ccccc2)C1` (stereo unspecified) was tested, and the Potency was 25.1 µM (active). With `CCc1c(-c2ccccc2)nc2nc(C)c(C)nn12` the Potency was “inactive”. For `Oc1ccc(/C=C/c2ccc3ccccc3n2)cc1`, the Potency was “inactive”. `COc1ccc(-c2cc(C(F)(F)F)n3ncc(C(=O)N4CCc5ccccc5C4)c3n2)cc1` was tested, and the Potency was “inactive”. In the case of `O=C(OCCN1C(=O)c2cccc3c(N4CCOCC4)ccc(c23)C1=O)c1ccc(Cl)cc1`, the Potency is reported as “inactive”. In the case of `Nc1nc(N)c2nc(-c3ccccc3)c(N)nc2n1`, the Potency is reported as “inactive”. `O=C(c1cccn2c(=O)c3cc(Cl)ccc3nc12)N1CCOCC1` was tested, and the Potency was “inactive”. For `N#C/C(=C\c1c(Oc2ccc(Cl)cc2)nc2ccccn2c1=O)C(=O)NC1CCS(=O)(=O)C1` (stereo unspecified), the Potency was “inactive”. `C=CCN(CC=C)C(=O)c1ccc(OC2CCN(S(=O)(=O)N(C)C)CC2)cc1` was tested, and the Potency was “inactive”. With `CCC(C)(C)n1nnnc1C(c1ccc(F)cc1)N1CCC(C(N)=O)CC1` (stereo unspecified) the Potency was “inactive”. `O=C1c2ccccc2-c2ccc(C(=O)N3CCCCC3)cc21` was tested, and the Potency was “inactive”. With `CCCCn1cc[n+](-c2nc3ccccc3nc2[N-]S(=O)(=O)c2ccc(Cl)cc2)c1` the Potency was “inactive”. For `COc1ccc(-c2cc(C(=O)Nc3cc(S(N)(=O)=O)ccc3C)c3ccccc3n2)cc1OC`, the Potency was “inactive”. For `COc1ccc(Oc2ccc(/C=C/C(=O)c3ccc(O)cc3)cc2[N+](=O)[O-])cc1`, the Potency was 28.2 µM (active). In the case of `CC(C)CN(CC(C)C)C(=O)c1cc2c(=O)n3ccccc3nc2s1`, the Potency is reported as “inactive”. `c1ccc(-c2nc(N3CCCCC3)nc3ccccc23)cc1` was tested, and the Potency was “inactive”. For `COc1ccc(Cl)cc1NC(=O)CN(C)C1CCS(=O)(=O)C1` (stereo unspecified), the Potency was “inactive”. For `O=C(Cn1ncc(Cl)c(Cl)c1=O)Nc1ccc2c(c1)OCO2`, the Potency was 35.5 µM (active). With `COc1ccc(-c2c(C)c3ccc(O)c(CN4CCC(C)CC4)c3oc2=O)cc1OC` the Potency was “inactive”. In the case of `Nc1nc2nc(-c3cccs3)cc(C(F)(F)F)n2n1`, the Potency is reported as “inactive”. `Cc1ccc(OCCn2cc(/C=N/NC(=O)c3ccncc3)c3ccccc32)cc1` was tested, and the Potency was “inactive”.
